# Results published in ChEMBL document CHEMBL3988442, “University of Dundee, Small-Polar-MMV Screening Library” (2021).
# For some assays here: Results with a measured potency or affinity are listed apart.
# Columns and labels:
# Design in all cases: scale not given: direction of the effect not stated beside the values
# [1] = molecular target: Protein translocase subunit SecA (Escherichia coli (strain K12)) (UniProt P10408); assay: Assay to Identify E. coli SecA ATPase Inhibitors; type: functional; conditions: 30 µM
# Protein translocase subunit SecA (Escherichia coli (strain K12)), sequence (P10408 whole entry): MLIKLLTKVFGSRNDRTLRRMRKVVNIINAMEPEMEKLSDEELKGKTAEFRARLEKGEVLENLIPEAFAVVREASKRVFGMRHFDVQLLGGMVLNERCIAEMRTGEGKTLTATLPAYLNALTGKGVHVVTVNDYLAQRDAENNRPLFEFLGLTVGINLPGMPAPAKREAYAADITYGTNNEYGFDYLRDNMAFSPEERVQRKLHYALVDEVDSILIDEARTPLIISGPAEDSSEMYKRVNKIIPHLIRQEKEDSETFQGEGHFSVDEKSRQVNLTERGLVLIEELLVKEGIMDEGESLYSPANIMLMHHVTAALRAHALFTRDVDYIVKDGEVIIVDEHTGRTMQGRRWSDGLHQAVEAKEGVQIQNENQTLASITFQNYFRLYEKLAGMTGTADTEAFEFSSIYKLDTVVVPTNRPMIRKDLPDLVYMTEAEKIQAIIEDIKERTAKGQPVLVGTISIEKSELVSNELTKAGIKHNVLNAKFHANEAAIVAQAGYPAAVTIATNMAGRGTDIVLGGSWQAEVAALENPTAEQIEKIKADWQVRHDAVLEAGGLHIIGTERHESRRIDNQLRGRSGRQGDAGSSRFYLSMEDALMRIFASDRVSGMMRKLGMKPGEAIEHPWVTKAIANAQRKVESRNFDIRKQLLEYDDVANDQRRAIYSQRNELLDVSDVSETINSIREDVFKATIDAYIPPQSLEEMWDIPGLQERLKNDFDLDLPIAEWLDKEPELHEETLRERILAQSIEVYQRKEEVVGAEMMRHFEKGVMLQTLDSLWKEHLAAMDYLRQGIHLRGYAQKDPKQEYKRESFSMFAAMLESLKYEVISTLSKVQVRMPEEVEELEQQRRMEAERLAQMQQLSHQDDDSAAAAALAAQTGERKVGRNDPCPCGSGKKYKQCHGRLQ
# [2] = molecular target: T1, Ubiquitin-activating enzyme e1, putative (Leishmania donovani (strain BPK282A1)) (UniProt E9BSI1); assay: Leishmania donovani Ubiquitin Activating Enzyme (LdE1); type: functional; conditions: 30 µM
# T1 sequence (whole entry): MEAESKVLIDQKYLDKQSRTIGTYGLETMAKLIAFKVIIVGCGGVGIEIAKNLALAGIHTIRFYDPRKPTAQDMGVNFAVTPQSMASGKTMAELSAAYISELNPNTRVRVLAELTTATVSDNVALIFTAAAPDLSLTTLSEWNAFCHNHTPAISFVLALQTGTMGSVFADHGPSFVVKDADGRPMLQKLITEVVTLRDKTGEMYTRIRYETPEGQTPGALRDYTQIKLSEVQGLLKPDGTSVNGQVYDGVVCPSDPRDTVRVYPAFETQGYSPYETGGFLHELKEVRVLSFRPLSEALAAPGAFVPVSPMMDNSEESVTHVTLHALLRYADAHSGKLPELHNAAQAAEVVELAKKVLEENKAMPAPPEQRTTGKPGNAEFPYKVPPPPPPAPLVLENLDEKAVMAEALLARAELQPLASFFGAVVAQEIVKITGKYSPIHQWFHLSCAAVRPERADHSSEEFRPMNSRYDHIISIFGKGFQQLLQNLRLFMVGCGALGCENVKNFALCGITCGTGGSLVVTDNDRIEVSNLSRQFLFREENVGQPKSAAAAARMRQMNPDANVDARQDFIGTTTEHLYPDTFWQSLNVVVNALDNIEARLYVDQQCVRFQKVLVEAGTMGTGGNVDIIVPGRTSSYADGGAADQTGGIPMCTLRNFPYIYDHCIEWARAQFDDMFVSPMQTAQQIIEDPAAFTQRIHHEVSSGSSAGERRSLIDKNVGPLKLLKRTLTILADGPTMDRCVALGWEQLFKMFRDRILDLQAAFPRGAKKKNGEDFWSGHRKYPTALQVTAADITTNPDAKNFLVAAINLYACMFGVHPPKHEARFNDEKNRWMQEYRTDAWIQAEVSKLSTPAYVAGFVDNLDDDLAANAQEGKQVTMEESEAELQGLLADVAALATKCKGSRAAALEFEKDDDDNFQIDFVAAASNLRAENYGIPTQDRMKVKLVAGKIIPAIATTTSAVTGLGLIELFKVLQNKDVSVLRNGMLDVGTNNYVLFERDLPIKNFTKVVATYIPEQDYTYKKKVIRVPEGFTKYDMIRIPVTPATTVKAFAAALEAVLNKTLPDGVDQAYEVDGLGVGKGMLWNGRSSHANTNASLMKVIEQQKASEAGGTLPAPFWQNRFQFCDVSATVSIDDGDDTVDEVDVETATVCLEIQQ
# [3] = molecular target: Sialic acid-binding Ig-like lectin 9 (Homo sapiens) (UniProt Q9Y336); assay: Hs-Siglec9 ALPHAscreen SOP 20170721; conditions: 10 µM
# Sialic acid-binding Ig-like lectin 9 (Homo sapiens), sequence (Q9Y336 whole entry): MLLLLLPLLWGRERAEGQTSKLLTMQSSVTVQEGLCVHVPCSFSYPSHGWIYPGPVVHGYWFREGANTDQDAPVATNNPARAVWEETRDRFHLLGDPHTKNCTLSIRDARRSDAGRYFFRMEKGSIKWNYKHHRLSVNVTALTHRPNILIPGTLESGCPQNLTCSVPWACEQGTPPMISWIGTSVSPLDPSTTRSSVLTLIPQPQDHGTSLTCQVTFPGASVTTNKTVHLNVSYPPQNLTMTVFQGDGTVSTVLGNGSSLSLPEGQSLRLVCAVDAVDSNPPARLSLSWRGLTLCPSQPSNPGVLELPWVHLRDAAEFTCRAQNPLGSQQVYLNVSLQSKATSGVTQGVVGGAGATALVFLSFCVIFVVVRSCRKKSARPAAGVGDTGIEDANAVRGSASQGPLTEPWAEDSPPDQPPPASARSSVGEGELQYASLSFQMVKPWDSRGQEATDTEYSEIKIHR
# [4] = tested on: Trypanosoma cruzi; assay: Trypanosoma cruzi phosphomannomutase and mannose-1-phosphate guanylyltransferase assay; type: functional; conditions: 10 µM
# [5] = molecular target: T2, Arginase-2, mitochondrial (Homo sapiens) (UniProt P78540); assay: in vitro enzyme assay to detect the production of urea directly proportional to the activity of Arginase II; type: functional; conditions: 33.3 µM; further: in the data most compounds retested in dose-response had high values
# T2 sequence (whole entry): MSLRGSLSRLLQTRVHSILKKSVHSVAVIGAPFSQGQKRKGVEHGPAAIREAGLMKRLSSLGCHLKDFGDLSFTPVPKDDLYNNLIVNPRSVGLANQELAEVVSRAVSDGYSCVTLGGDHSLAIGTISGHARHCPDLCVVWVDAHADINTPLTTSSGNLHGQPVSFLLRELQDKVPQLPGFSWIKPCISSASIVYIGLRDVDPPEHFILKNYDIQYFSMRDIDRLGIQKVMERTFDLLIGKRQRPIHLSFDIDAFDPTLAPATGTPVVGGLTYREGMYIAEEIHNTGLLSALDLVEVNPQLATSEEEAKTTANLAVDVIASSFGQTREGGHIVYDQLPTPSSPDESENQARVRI
# [6] = molecular target: T3, Proteasome subunit beta (Trypanosoma cruzi) (UniProt O96673); assay: Trypanosoma cruzi proteasome chymotrypsin-like activity (TcProtChymo) assay.; further: in the data most compounds retested in dose-response had high values; type: functional; conditions: 9.37 µM
# T3 sequence (whole entry): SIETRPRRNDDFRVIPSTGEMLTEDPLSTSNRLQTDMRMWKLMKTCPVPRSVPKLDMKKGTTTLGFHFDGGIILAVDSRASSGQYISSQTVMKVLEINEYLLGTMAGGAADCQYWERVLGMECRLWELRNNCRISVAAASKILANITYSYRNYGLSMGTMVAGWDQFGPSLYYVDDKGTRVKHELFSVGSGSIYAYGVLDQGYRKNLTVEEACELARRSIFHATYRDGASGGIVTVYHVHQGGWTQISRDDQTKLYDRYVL
# [7] = species on record: Homo sapiens; assay: To identify inhibition of the IFN signalling (Jak-Stat) pathway via expression of an eGFP reporter gene under the control of an IFN-stimulated response element (ISRE) containing MxA promoter.; type: functional; conditions: 30 µM
# [8] = molecular target: T4, Tyrosyl-tRNA synthetase, putative (Trypanosoma cruzi (strain CL Brener)) (UniProt Q4DSP6); assay: Trypanosoma cruzi tyrosyl tRNA synthetase (TcYRS) _High Tyrosine SOP; type: functional; conditions: 30 µM; further: in the data most compounds retested in dose-response had high values
# T4 sequence (whole entry): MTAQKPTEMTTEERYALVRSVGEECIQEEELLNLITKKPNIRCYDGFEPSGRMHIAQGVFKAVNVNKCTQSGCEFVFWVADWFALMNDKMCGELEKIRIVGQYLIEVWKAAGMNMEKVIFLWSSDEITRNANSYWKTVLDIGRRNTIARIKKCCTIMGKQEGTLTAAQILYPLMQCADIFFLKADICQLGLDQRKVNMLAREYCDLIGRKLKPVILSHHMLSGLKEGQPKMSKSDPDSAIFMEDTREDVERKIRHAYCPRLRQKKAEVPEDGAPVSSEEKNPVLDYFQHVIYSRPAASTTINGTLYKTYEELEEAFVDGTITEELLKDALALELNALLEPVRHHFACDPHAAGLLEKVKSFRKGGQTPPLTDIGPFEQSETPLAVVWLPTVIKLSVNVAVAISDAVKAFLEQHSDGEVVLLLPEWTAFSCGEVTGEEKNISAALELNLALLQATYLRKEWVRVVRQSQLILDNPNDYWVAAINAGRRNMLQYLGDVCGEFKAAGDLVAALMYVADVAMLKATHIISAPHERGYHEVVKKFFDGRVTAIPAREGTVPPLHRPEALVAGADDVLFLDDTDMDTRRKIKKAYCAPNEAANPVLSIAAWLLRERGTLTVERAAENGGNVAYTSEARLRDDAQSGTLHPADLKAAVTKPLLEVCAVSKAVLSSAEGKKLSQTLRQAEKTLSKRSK
# [9] = molecular target: T4, Tyrosyl-tRNA synthetase, putative (Trypanosoma cruzi (strain CL Brener)); assay: Trypanosoma cruzi tyrosyl tRNA synthetase (TcYRS) SOP; type: functional; conditions: 30 µM
# [10] = molecular target: Chromo domain-containing protein 1 (Saccharomyces cerevisiae (strain ATCC 204508 / S288c) (Baker's yeast)) (UniProt P32657); assay: ScCHD-1 Enzyme Inhibition Assay; type: functional; conditions: 30 µM; further: in the data most compounds retested in dose-response had high values
# Chromo domain-containing protein 1 (Saccharomyces cerevisiae (strain ATCC 204508 / S288c) (Baker's yeast)), sequence (P32657 whole entry, the tested form may be a part): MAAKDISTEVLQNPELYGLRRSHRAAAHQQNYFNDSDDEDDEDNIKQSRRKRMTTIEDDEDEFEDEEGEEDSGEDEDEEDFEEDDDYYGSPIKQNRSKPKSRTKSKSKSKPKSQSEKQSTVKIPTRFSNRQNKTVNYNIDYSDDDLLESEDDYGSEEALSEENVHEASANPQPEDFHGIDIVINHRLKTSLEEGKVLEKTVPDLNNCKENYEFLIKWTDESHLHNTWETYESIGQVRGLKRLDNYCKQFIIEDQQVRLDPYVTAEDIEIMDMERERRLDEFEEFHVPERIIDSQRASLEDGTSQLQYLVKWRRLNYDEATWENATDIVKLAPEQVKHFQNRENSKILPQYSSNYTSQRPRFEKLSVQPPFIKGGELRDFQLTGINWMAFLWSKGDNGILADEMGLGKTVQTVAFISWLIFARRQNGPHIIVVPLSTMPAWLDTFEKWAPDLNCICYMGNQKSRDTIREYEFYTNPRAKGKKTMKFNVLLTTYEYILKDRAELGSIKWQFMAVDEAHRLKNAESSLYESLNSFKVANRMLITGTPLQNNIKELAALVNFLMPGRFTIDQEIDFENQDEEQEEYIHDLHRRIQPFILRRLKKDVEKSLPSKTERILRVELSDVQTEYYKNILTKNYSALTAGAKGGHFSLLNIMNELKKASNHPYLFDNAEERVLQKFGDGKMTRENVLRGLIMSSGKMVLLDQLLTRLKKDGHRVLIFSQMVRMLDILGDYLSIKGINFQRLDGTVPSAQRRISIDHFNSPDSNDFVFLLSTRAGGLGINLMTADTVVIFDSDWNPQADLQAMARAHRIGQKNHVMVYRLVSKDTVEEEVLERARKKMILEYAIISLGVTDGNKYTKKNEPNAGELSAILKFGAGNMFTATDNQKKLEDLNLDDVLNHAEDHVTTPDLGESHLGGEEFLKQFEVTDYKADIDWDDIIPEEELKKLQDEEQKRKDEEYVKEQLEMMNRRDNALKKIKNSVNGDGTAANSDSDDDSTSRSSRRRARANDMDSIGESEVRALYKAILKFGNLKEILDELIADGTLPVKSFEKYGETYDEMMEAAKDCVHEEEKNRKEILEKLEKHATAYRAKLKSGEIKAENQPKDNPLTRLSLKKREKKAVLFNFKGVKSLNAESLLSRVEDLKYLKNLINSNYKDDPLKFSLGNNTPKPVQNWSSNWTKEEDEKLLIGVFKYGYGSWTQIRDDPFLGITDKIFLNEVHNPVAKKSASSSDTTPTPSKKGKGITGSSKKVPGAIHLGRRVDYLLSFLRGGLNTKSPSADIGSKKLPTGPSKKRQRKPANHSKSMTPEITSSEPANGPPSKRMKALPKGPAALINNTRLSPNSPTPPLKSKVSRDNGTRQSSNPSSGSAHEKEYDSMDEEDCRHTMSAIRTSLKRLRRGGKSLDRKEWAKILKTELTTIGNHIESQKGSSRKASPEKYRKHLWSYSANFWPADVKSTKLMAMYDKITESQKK
Compound,Percent Effect [1] [%],Percent Effect [2] [%],Percent Effect [3] [%],Percent Effect [4] [%],Percent Effect [5] [%],Percent Effect [6] [%],Percent Effect [7] [%],Percent Effect [8] [%],Percent Effect [9] [%],Percent Effect [10] [%]
COc1cc(C)nc(N2CCN(C(=O)CN(C)C3CC3)CC2)n1,-5.5,7.69,-4.33,-3.1,-1.23,2.99,28.9,-1.44,8.43,0.147
CC(C)c1noc(CCC(=O)NCC2CCS(=O)(=O)C2)n1 (stereo not given),-2.91,21.3,0.895,2.81,-0.444,12.3,1.69,1.58,17.9,-12.2
O=C(NCC1CCOC1)Nc1ccc(OCC(F)(F)F)nc1 (stereo not given),0.633,7.69,2.59,-1.97,8.2,7.76,17.4,2.39,8.43,-2.87
CCNc1cc2c(nn1)CCN(C(=O)c1cc3nc(C)ccc3o1)C2,-8.41,13.3,11.1,9.04,-0.887,20.4,6.54,5.79,15.4,-6.95
CN(C)S(=O)(=O)N1CC[C@]2(C[C@H](Oc3ncccc3F)CO2)C1,-1.29,1.3,10.8,0.0974,0,1.15,-1.45,4.74,5.13,14.3
CCOC1CCCN(C(=O)c2sccc2-n2cnnn2)C1 (stereo not given),-1.7,20.5,-9.12,8.73,-1.23,13.1,21.5,8.13,22.9,-4.42
COC(=O)COc1cccc(NS(=O)(=O)c2cc(C(=O)O)cs2)c1,-0.923,17.9,-17.3,4.41,-2.87,17.5,22.9,1.44,20.5,-7.25
Cc1[nH]nc(CCC(=O)N2CCCC(OCc3cccnc3)C2)c1C (stereo not given),-5.06,10.8,4.22,0.679,-0.35,2.91,27.8,6.92,17.1,-1.03
O=C(C1CCCC1)N1CCC2(CC1)COCCN2CC1CC1,-2.73,16.9,-2.04,-1.31,5.02,10,9.54,11.6,15,-9.88
Cc1cnn(CC2CN(CC(=O)N(C)c3nccs3)CCO2)c1 (stereo not given),-4.67,8,4.67,0.201,-2.66,9.75,13.5,4.74,10.3,-8.81
CCOC(=O)N1CCN(C(=O)c2sc(-c3ccc(F)cc3)nc2C)CC1,-7.21,5.41,8.85,-1.65,1.05,17.5,1.22,4.79,12.2,-3.55
